The record followed here is ChEMBL document CHEMBL2218924, “A broad activity screen in support of a chemogenomic map for kinase signalling research and drug discovery” (Biochem J, 2013).

Assay [1] has as its target T1, cGMP-dependent protein kinase 1 (Homo sapiens) (UniProt Q13976).
T1 sequence (whole entry): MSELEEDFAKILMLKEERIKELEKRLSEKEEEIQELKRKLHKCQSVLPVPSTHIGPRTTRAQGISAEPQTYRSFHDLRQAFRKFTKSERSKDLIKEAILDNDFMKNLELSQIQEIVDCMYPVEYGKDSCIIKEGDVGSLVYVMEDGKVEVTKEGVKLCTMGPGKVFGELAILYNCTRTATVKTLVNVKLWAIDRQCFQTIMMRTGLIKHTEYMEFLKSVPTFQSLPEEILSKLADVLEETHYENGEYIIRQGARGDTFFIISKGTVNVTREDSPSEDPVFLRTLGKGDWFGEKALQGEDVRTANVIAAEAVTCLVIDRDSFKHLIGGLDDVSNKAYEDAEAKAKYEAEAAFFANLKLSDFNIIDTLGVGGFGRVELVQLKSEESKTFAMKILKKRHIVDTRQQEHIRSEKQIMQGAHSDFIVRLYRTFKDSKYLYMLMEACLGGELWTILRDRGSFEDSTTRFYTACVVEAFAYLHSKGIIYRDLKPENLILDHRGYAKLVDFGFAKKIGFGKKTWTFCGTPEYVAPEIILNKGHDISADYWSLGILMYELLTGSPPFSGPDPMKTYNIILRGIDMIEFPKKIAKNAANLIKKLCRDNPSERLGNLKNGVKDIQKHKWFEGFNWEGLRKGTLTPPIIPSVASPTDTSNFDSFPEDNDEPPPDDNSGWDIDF
To be noted: at 1 µM.

Assay [2] deals with T1, cGMP-dependent protein kinase 1 (Homo sapiens). The settings on record: at 10 µM.
Assay [3] has the same target. The settings on record: at 1 µM. This is another data set of the same source.
Assay [4] shares this target. To be noted: at 10 µM. The source holds these as a separate data set.
Assay [5] addresses T2, MAP kinase-activated protein kinase 5 (Homo sapiens) (UniProt Q8IW41).
T2 sequence (whole entry): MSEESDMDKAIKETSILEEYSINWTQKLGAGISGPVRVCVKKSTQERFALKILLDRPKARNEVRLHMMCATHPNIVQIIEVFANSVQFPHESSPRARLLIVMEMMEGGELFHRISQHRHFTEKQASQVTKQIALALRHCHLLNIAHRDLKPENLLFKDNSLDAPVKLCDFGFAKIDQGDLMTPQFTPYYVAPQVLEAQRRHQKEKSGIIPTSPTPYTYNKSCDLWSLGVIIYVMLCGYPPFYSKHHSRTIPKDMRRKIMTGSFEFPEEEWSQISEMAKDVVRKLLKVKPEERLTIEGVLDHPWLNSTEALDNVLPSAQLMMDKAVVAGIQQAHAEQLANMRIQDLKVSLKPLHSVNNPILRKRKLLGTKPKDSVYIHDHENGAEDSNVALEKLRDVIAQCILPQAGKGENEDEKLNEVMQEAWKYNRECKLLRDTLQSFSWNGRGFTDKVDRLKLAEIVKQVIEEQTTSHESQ
The settings on record: at 1 µM.

For assay [6], the target named is T2, MAP kinase-activated protein kinase 5 (Homo sapiens). The settings on record: at 10 µM.
The target of assay [7] is Serine/threonine-protein kinase N2 (Homo sapiens) (UniProt Q16513). To be noted: at 1 µM.
Assay [8] has the same target. The settings on record: at 10 µM.
Assay [9] deals with Tyrosine-protein kinase FRK (Homo sapiens) (UniProt P42685). The settings on record: at 1 µM.
For assay [10] the target is unchanged. To be noted: at 10 µM.
For assay [11], the target named is T3, Phosphorylase b kinase gamma catalytic chain, liver/testis isoform (Homo sapiens) (UniProt P15735).
T3 sequence (whole entry): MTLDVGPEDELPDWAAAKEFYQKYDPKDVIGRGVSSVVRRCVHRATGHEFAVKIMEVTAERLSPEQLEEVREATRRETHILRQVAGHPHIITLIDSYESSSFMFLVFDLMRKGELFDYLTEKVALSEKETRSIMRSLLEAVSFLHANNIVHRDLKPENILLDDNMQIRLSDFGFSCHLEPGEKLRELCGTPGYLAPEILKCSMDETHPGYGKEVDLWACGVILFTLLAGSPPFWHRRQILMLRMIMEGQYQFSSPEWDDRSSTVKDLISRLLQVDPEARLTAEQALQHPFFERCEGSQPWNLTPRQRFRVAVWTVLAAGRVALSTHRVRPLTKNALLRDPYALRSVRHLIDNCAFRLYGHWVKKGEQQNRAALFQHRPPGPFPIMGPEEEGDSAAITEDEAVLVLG
To be noted: at 10 µM.

For assay [12], the target named is Serine/threonine-protein kinase pim-1 (Homo sapiens) (UniProt P11309). To be noted: at 1 µM.
Assay [13] shares this target. The settings on record: at 10 µM.
Assay [14] concerns the target Serine/threonine-protein kinase pim-2 (Homo sapiens) (UniProt Q9P1W9). To be noted: at 1 µM.
Assay [15] shares this target. The settings on record: at 10 µM.
Assay [16] deals with Serine/threonine-protein kinase pim-3 (Homo sapiens) (UniProt Q86V86). The settings on record: at 1 µM.
Assay [17] has the same target. The settings on record: at 10 µM.
Assay [18] addresses Serine/threonine-protein kinase PLK1 (Homo sapiens) (UniProt P53350). The settings on record: at 1 µM.
The target is the same in assay [19]. To be noted: at 10 µM.
Assay [20] addresses T3, Phosphorylase b kinase gamma catalytic chain, liver/testis isoform (Homo sapiens). The settings on record: at 1 µM.

Each structure is given as a SMILES string.

Chain of Serine/threonine-protein kinase PLK1 (Homo sapiens) (P53350 whole entry): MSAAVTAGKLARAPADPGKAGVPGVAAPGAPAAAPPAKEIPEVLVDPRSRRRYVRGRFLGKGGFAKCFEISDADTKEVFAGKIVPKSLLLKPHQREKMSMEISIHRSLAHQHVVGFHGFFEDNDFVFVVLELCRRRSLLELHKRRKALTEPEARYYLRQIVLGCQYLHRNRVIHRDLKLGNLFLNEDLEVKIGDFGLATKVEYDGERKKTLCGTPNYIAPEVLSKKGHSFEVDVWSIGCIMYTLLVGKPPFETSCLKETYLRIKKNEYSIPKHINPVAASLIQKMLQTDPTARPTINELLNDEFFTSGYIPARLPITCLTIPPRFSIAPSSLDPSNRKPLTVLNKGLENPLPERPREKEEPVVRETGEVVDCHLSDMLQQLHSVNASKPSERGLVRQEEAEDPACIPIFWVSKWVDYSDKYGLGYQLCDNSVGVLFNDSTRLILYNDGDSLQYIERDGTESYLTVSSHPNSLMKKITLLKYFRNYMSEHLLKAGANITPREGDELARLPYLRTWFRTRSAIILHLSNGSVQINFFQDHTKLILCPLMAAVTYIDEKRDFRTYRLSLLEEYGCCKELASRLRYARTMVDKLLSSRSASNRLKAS
Chain of Serine/threonine-protein kinase pim-2 (Homo sapiens) (Q9P1W9 whole entry, looked up): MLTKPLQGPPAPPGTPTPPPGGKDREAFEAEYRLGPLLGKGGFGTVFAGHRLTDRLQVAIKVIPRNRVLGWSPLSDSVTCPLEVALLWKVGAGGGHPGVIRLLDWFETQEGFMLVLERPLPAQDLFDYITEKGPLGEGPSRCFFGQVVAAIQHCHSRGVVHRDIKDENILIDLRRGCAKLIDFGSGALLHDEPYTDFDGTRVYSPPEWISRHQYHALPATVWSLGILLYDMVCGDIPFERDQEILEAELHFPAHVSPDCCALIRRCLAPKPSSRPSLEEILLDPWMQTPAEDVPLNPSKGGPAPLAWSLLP
Chain of Tyrosine-protein kinase FRK (Homo sapiens) (P42685 whole entry): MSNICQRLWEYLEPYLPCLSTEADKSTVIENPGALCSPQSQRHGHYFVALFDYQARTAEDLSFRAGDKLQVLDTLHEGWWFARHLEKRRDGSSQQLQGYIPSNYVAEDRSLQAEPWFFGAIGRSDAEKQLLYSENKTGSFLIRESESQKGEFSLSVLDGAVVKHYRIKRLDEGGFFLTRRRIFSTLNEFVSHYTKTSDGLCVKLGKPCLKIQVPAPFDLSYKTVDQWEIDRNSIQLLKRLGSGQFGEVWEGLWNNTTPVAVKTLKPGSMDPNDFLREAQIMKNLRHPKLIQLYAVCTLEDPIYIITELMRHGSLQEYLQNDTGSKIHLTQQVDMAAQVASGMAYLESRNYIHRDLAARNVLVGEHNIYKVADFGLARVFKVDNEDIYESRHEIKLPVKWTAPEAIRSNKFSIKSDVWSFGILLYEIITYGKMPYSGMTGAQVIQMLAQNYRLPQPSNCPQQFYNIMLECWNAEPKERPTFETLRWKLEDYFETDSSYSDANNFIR
Chain of Serine/threonine-protein kinase N2 (Homo sapiens) (Q16513 whole entry, looked up): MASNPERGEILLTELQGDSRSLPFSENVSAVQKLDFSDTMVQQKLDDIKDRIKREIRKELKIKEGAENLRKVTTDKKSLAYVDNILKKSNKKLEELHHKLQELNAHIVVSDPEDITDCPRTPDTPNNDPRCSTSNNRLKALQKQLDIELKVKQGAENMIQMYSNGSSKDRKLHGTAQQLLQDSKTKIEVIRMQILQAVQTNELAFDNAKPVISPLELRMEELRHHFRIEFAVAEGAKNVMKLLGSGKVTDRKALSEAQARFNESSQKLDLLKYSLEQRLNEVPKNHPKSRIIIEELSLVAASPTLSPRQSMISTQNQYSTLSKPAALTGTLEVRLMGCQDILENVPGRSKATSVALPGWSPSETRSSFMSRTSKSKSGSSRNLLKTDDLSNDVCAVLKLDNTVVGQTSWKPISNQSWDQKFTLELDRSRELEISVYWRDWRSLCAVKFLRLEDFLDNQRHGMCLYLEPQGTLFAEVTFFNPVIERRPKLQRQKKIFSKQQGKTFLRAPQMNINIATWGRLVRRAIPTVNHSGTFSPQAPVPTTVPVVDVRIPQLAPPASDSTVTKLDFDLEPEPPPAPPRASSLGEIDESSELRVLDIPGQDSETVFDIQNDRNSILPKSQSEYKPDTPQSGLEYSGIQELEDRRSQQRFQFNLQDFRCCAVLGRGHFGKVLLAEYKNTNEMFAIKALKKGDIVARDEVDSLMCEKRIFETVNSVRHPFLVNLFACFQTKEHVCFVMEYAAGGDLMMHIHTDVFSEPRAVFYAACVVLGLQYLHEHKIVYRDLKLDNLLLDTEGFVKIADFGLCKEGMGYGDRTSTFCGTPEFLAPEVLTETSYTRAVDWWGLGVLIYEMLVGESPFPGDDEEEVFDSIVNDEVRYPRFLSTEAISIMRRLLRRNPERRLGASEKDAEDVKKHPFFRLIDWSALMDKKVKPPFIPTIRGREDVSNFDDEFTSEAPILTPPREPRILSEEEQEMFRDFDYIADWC
Chain of Serine/threonine-protein kinase pim-1 (Homo sapiens) (P11309 whole entry, looked up): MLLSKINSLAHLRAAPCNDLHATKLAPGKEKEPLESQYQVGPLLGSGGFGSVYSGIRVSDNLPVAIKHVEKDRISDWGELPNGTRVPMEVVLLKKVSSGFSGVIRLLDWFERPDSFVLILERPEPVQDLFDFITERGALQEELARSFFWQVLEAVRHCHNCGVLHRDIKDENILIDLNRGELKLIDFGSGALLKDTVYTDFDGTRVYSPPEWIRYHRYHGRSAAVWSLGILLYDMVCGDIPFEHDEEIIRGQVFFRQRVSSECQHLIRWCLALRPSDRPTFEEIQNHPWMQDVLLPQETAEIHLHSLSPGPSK

As for `N#C/C(=C(\N)Sc1ccc(N)cc1)c1ccccc1C(F)(F)F`, the residual activity was found to be 97% in assay [1]; 95% in assay [2]; 100% in [3]; 33% in assay [4]; 91% in [5]; 90% in [6]. Moreover, the residual activity in [7] amounted to 68%; in assay [8], 48%; in [9], 94%; in [10], 95%; in assay [11] it was 108%; in assay [12], 79%. Also, the residual activity in [13] was 83%; in assay [14], 130%; in assay [15] it was 133%; in assay [16] it was 87%; in assay [17], 84%; in assay [18] it was 85%. Also, the residual activity in assay [19] was 90%.
Take `COc1cc2ncnc(Nc3ccc(NC(=O)c4ccccc4)cc3)c2cc1OC`: the residual activity came out at 105% in assay [1]; 99% in assay [2]; 90% in assay [3]; 105% in [5]; 76% in assay [6]; 109% in [9]. Further, the residual activity was found to be 76% in [10]; 101% in [20]; 88% in assay [12]; 96% in assay [13]; 85% in assay [14]; 107% in assay [16]. The values for the residual activity in [17] and in assay [18] were 99% and 105%, respectively.
Regarding `N#CCCc1ccc2c(c1)-c1[nH]c3ccc([N+](=O)[O-])cc3c1CC(=O)N2`, the residual activity is 68% in assay [5]; 43% in [6]; 57% in assay [7]; 28% in assay [8]; 54% in assay [9]; 22% in assay [10]. Moreover, the residual activity in [13] amounted to 69%; in assay [14], 120%.
With `CCN(CC)C(=O)c1ccc(Nc2nc(OCC3CCCCC3)c3nc[nH]c3n2)cc1`, the residual activity is 12% in assay [6]; 66% in assay [7]; 12% in assay [8]; 78% in assay [9]; 38% in assay [10]; 77% in [12]. Besides, the residual activity in [13] worked out at 56%; in assay [14], 143%; in [18] it was 78%; in [19], 66%.
For the molecule `Oc1ccc(-c2nc(-c3ccc(F)cc3)c(-c3ccncc3)[nH]2)cc1`, the residual activity in [1] came to 108%; in assay [2], 66%; in [3] it was 108%; in [4] it was 78%; in [5], 110%; in [6], 80%. The residual activity came out at 107% in assay [7]; 47% in assay [8]; 65% in [9]; 12% in assay [10]; 107% in assay [20]; 98% in assay [11]. Moreover, the residual activity is 96% in assay [12]; 91% in assay [13]; 125% in [14]; 96% in assay [16]; 92% in assay [17]; 94% in assay [18]. The residual activity in assay [19] stood at 83%.
As to `CC(=O)c1ccc(N2CCOCC2)cc1O`, the residual activity in assay [5] turned out to be 77%; in assay [6], 109%; in assay [7], 100%; in assay [8], 109%; in assay [9], 109%; in [10], 99%. The residual activity was determined as 82% in assay [12]; 87% in assay [13]; 91% in [14]; 129% in assay [15]; 96% in assay [16]; 91% in assay [17]. The values for the residual activity in [18] and in assay [19] were 91% and 68%, respectively.
In the case of `COc1cc2ncc(-c3ccccc3)nc2cc1OC`, the residual activity turned out to be 125% in [5]; 85% in assay [6]; 90% in assay [9]; 90% in [10]; 81% in [12]; 82% in assay [13]. Moreover, the residual activity in assay [14] came to 127%; in assay [15] it was 144%; in assay [16] it was 95%; in assay [17] it was 99%; in assay [18] it was 88%; in assay [19], 75%.
Turning to `COc1cccc(-c2cc(=O)c3ccccc3o2)c1N`, the residual activity in assay [1] is 95%; in assay [2], 89%; in [3], 114%; in [4], 102%; in assay [5], 125%; in [6], 108%. The residual activity in assay [7] is 94%; in assay [8] it was 90%; in assay [9], 93%; in assay [10], 86%; in assay [20], 113%; in assay [11], 117%. The residual activity in assay [12] is 82%; in [13], 58%; in assay [14], 126%; in [15], 102%; in assay [16] it was 89%; in assay [17], 91%. In addition, the residual activity came to 81% in assay [18] and 102% in [19].
